Data: PubChem BioAssay AID504832 (National Center for Advancing Translational Sciences (NCATS), 2011)
About 18,000 (5.8%) of roughly 310,000 compounds were called active. A call without a number means that no potency is given here. Another 22% or so got no clear call; they are omitted. This is one part of a sample in which actives are shown more often than they occur. Calls come from the whole dose curve; as a rule, active = well fitted inhibition curve with a large enough effect; inconclusive = small, poorly fitted or top-dose-only effect, or another doubt; inactive = no such curve, though single readings can be large or run the other way. Non-standard residues stand in square brackets, D forms with d. Residues, ends and D or L forms follow the SMILES beside them. *: point of attachment. PhAc = O=C(Cc1ccccc1)*

test: Primary qHTS for delayed death inhibitors of the malarial parasite plastid, 48 hour incubation; settings: P. falciparum luciferase growth in erythrocytes; series mostly up to 28.7 µM
How it was run: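 In quantitative HTS format, infected erythrocytes bearing luciferase-reporter parasites were treated for a single generation at 37 C. Luminescence after adding detection reagent served as the growth measure.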
Potency is the fitted concentration of half-maximal effect.

Compound | Potency | activity change, negative = inhibition
S=C(c1ccccc1)N1CCCC1 | inactive | 
CCCCNC(=O)c1c[nH]c2ccc(S(=O)(=O)Nc3ccc(OCC)cc3)cc2c1=O | inactive | 
COc1ccccc1NC(=O)Nc1nnc(Cc2ccc(F)cc2)s1 | inactive | 
Cc1cccc(N2C(=O)c3ccc(C(=O)Nc4cccc(C(=O)O)c4)cc3C2=O)c1 | inactive | 
Fc1cc(Br)ccc1NC(=S)Nc1cccnc1 | inactive | 
Cn1c(-c2ccc(F)cc2)cnc1SCC(=O)NCc1ccco1 | inactive | 
CCS(=O)(=O)N1CCCC(C(=O)NCc2ccc(C)cc2)C1 (stereo unspecified) | inactive | 
CC1(C)CCc2nc(SCc3ccccc3)c(C#N)cc2C1 | 5.22 µM (active) | 
O=C(CNC(=O)c1cccnc1)N/N=C/c1cccnc1 |  | 2.56% [at 0.00184 µM] (inactive)
COc1ccc(-c2cc(C(=O)N3CCN(Cc4ccc5c(c4)OCO5)CC3)on2)cc1OC | inactive | 
Cc1ccc(C)c(S(=O)(=O)N2CCN(CC(=O)Nc3ccc([N+](=O)[O-])cc3)CC2)c1 | inactive | 
O=C(COC(=O)/C=C/c1ccc(OC(F)F)cc1)NC1CCCCC1 | inactive | 
COc1ccc2c(c1)C(NS(=O)(=O)OCC(Cl)(Cl)Cl)CCC2 (stereo unspecified) | inactive | 
CCOC(=O)N1CCN(S(=O)(=O)N2CCCC(C(=O)NCCCN3CCC(C)CC3)C2)CC1 (stereo unspecified) | inactive | 
O=C1NC(c2ccccc2)Oc2ccccc21 (stereo unspecified) | inactive | 
COc1ccc(C2C(C(C)=O)=C(O)C(=O)N2Cc2cccnc2)cc1 (stereo unspecified) | inactive | 
O=C(Nc1cccc(OCC(=O)N2CCOCC2)c1)C1CCCCC1 | inactive | 
CC(C)(C)C1CCC(C(=O)NCC(c2cccs2)N2CCOCC2)CC1 (stereo unspecified) | inactive | 
O=C(c1[nH]ncc1-c1ccc(Cl)cc1)C1CO1 (stereo unspecified) | 7.38 µM (active) | 
CC(C)CCNC(=O)C1CCCN(S(=O)(=O)c2ccc(F)cc2)C1 (stereo unspecified) | inactive | 
COc1ccc(N(CC(=O)NCC2CCCO2)C(=O)CCC(=O)Nc2nccs2)c(OC)c1 (stereo unspecified) | inactive | 
COc1cc2c(cc1NC(=O)CN1CCN(S(=O)(=O)c3ccc(F)cc3)CC1)oc1ccccc12 | 10.4 µM (active) | 
CCN(c1ccccc1)S(=O)(=O)c1cccc(C(=O)O)c1 | inactive | 
CCCCNC(=O)Cn1nc(C)c(S(=O)(=O)N2CCOCC2)c1C | inactive | 
CC(=O)Nc1ccc(Nc2cc(C)nc(Nc3ccc(NC(C)=O)cc3)n2)cc1 | 1.65 µM (active) | 
CC(=C1C(=O)c2ccccc2C1=O)N1CCN(c2ccccn2)CC1 | inactive | 

Compound | Potency | activity change, negative = inhibition
O=C(CN1C2=NCCN2c2ccccc21)c1cccs1 | inactive | 
O=C(CSc1nc2ccccc2[nH]1)N/N=C/C=C\c1ccccc1[N+](=O)[O-] | inactive | 
CC(=O)N1CCCc2cc(S(=O)(=O)N3CCCC(C(=O)N4CCN(c5cccc(Cl)c5)CC4)C3)ccc21 (stereo unspecified) | 4.15 µM (active) | 
CN1CCc2c(sc3c2c(NCc2ccco2)nc2nnnn23)C1 | inactive | 
O=S(=O)(c1cccc(-c2cn3ccccc3n2)c1)N1CCCC1 | inactive | 
CC(C)C[C@@H](NC(=O)[C@H]1CCCN1C(=O)Cc1ccccc1)C(N)=O (PhAc-[dP]-[dL]-NH2) |  | 8.09% [at 0.00184 µM] (inactive)
C=CCOc1ccc(/C=C2/C(=O)ON=C2C)cc1OCC | inactive | 
Cc1ccccc1-n1nc(SCC(=O)O)sc1=S | inactive | 
CC1(C)CC(=O)C=C(Nc2ccccc2)C1 | inactive | 
CC1(C)C(C=C(Cl)Cl)C1C(=O)NC(O)C(=O)c1ccccc1 (stereo unspecified) | inactive | 
Cc1ccc(N(Cc2ccc(C(=O)Nc3ccccc3C(=O)NCc3ccco3)cc2)S(C)(=O)=O)cc1C | 3.7 µM (active) | 
COc1ccccc1N1CCN(S(=O)(=O)c2ccc(Cl)cc2)CC1 |  | 1.21% [at 0.00184 µM] (inactive)
COc1ccc(C)cc1NC(=O)NCc1ccccn1 |  | -13% [at 5.75 µM] (inactive)
CCC(C)(C)c1ccc(OCC(=O)N(C)C)c(C(C)(C)CC)c1 | 11.7 µM (active) | 
CSCCC(NC(=O)COc1ccccc1)C(=O)OCCOc1ccc(F)cc1 (stereo unspecified) | inactive | 
CC1Cc2ccccc2N1S(=O)(=O)c1ccc(Cl)nc1 (stereo unspecified) | inactive | 
COc1cccc(CNn2cn[nH]c2=S)c1OCc1ccccc1 | 10.4 µM (active) | 
CC1CCCCC1NC(=O)COC(=O)Cc1ccc(Cl)cc1 (stereo unspecified) | inactive | 
O=C1CC(NNc2ccccc2)C(=O)N1c1cccc(Cl)c1 (stereo unspecified) | inactive | 
Cc1ccc(S(=O)(=O)CCC(=O)OCC(=O)N(C)C2CCS(=O)(=O)C2)cc1 (stereo unspecified) | inactive | 
CC(C)(C)C(=O)CSc1ccc(S(=O)(=O)N2CCCC2)cn1 | inactive | 
COCCNC(=O)COc1ccc(C)c(C)c1 | inactive | 
O=C(CCNS(=O)(=O)c1cccs1)N1CCN(c2ccc(F)cc2)CC1 | inactive | 
O=C(C1CCN(Cc2ccc(Cl)cc2)CC1)N1CCN(Cc2ccc3c(c2)OCO3)CC1 | inactive | 
COc1cccc(N2CCN(c3ccc4nnc(CCC(=O)N5CCN(C)CC5)n4n3)CC2)c1 | inactive | 
COc1ccc(C(=O)CC(=O)c2ccc(C)cc2)c(O)c1 | inactive | 

Compound | Potency | activity change, negative = inhibition
CC(=O)Nc1c2c(nn1-c1ccc(C)cc1C)CS(=O)C2 (stereo unspecified) | inactive | 
COc1cccc(C(=O)Nc2c3c(nn2-c2cccc(C)c2C)CS(=O)(=O)C3)c1OC | 10.4 µM (active) | 
CC(C)n1cnc2c(Nc3cccc(Cl)c3)nc(N(CCO)CCCO)nc21 | 7.38 µM (active) | 
N=c1c2c(-c3ccccc3)c(-c3ccccc3)n(Cc3ccccc3)c2ncn1CCCO | 2.33 µM (active) | 
NC(=O)C(Cc1ccccc1)NC(=O)C12CC3CC(CC(C3)C1)C2 (stereo unspecified) | inactive | 
CCOC(=O)c1c(NC(=O)CSc2nnc(C)c(=O)[nH]2)sc2c1CCC2 | inactive | 
Cn1ccc(NC(=O)Nc2ccc(Cl)cc2)n1 | inactive | 
O=C(CN(C(=O)c1csnn1)c1cccc(Cl)c1)NC1CCCC1 | inactive | 
COc1cccc(C(=O)NCCS(=O)(=O)NCC2CCCO2)c1 (stereo unspecified) | inactive | 
CC(=O)c1cccc(OCc2cc(C(=O)NC(C)Cc3cccnc3)no2)c1 (stereo unspecified) | inactive | 
O=c1[nH]c(N2CCN(Cc3ccc4c(c3)OCO4)CC2)nc2c1CCCC2 |  | 11.4% [at 5.75 µM] (inactive)
CSc1ccc(CNCCN2CCOCC2)cc1 | inactive | 
O=c1[nH]c(N2CCOCC2)nc2ccccc12 | inactive | 
COc1ccccc1CSc1nc2ccccc2[nH]1 | inactive | 
CCOC(=O)N1CCN(Cc2nnc(-c3ccccc3Cl)o2)CC1 | inactive | 
Oc1ccc(N=Nc2nccs2)c(O)c1 | 9.28 µM (active) | 
CCOc1ccc(N(C)S(=O)(=O)c2cnc[nH]2)cc1 | inactive | 
Cc1ccccc1CCNC(=O)C1CCC(=O)N(Cc2ccc(Cl)cc2)C1 (stereo unspecified) | inactive | 
O=S(=O)(O)Oc1c[nH]c2ccccc12 | 7.38 µM (active) | 
CCc1ccc(C(=O)NN=C2CCCCCC2)s1 | inactive | 
COc1ccccc1N(CC(=O)Nc1ccccc1C(=O)N1CCCC1)S(C)(=O)=O | inactive | 
Clc1ccc(Nc2ncnc3c2nnn3Cc2ccccc2)cc1 | inactive | 
COc1cc2[nH]c(=O)n(Cc3ccc(C(=O)NC4CCN(Cc5ccccc5)CC4)cc3)c(=O)c2cc1OC | 13.1 µM (active) | 
O=C(Cn1c(NCCO)nc2ccccc21)c1ccc(Cl)cc1Cl | 13.1 µM (active) | 
CC(OC(=O)CCCc1c[nH]c2ccccc12)C(=O)Nc1ccc(S(N)(=O)=O)cc1 (stereo unspecified) | inactive | 
Clc1ccc2c(c1)C1=C(C(c3ccncc3)O2)C(c2ccc(Br)cc2)n2ncnc2N1 (stereo unspecified) | 13.1 µM (active) | 

Compound | Potency | activity change, negative = inhibition
CC(OC(=O)C1CC(=O)N(Cc2ccccc2)C1)C(=O)Nc1ccccc1[N+](=O)[O-] (stereo unspecified) | inactive | 
CCOc1ccc(NC(=O)COC(=O)C2CCC(=O)N2)c([N+](=O)[O-])c1 (stereo unspecified) | inactive | 
COCCN1C(=O)C(=O)/C(=C(/O)c2ccc(S(=O)(=O)N3CCOCC3)cc2)C1c1ccc(O)c(OC)c1 (stereo unspecified) | inactive | 
Cc1sc(NC(=O)C2=COCCO2)c(C#N)c1C | inactive | 
Cc1cccn2c(=O)c3cc(C(=O)NCCN4CCOCC4)c(=N)n(Cc4cccnc4)c3nc12 | inactive | 
Cc1ccc(S(=O)(=O)Nc2ccc3ncccc3c2)cc1 | inactive | 
CCOC(=O)c1ccccc1NC(=O)COC(=O)CCC(=O)N1CCOCC1 | inactive | 
COc1ccc(C)cc1NC(=O)CSc1ccc(Cl)cc1 | inactive | 
C/C=N/N(c1ccccc1)c1ccccc1 | 10.4 µM (active) | 
O=C(Nc1c2c(nn1-c1ccccc1)CS(=O)(=O)C2)C1CCCC1 | inactive | 
COc1ccc(OC)c(-c2csc(NC(=O)COC(=O)C3CC3)n2)c1 | inactive | 
COCCCn1c(Cc2csc(Nc3cccc(Cl)c3)n2)nnc1SCC(=O)OC1CCCCC1 | 8.28 µM (active) | 
Cc1cc(Cl)c2oc(C(=O)N3CCC(O)(c4ccccc4)CC3)c(C)c2c1 | inactive | 
Cc1ccc(S(=O)(=O)NCc2ccc(C(=O)NC3CCC(C)CC3)cc2)cc1 (stereo unspecified) | inactive | 
O=C(O)C1CCC(CNS(=O)(=O)c2ccc(Br)cc2)CC1 (stereo unspecified) | inactive | 
Cc1cccc(NC(=O)c2sc3nc(N4CCOCC4)c4c(c3c2N)CCCC4)c1 | inactive | 
COc1ccc(Cl)cc1C(=O)NCc1cn(C)nc1C | inactive | 
CN(c1cccc(NC(=O)Nc2ccc(Cl)cc2)c1)S(C)(=O)=O | inactive | 
Cc1noc(C)c1COC(=O)COc1ccc(-c2ccccc2)cc1 | inactive | 
Cc1ccc(S(=O)(=O)N2CCC(N3CCCCCC3)CC2)cc1 | inactive | 
Cc1ccc(S(=O)(=O)N2CCCC(C(=O)N3CCN(C)CC3)C2)cc1 (stereo unspecified) | inactive | 
O=C(O)Cc1ccc(-c2ccccc2)cc1 | inactive | 
O=C(Nc1ccc(Sc2ccc(Br)cc2)cc1)c1ccco1 | 2.33 µM (active) | 
